According to article PMC7862700, “An all-to-all approach to the identification of sequence-specific readers for epigenetic DNA modifications on cytosine”:

Experiments:
Assay in all cases: DAPPL (digital affinity profiling via proximity ligation, sequencing); 10 mM Tris-HCl pH 7.5, 50 mM NaCl, 1 mM DTT, 4% glycerol, room temperature, 30 min; GST-TFs on glutathione beads, 16-mer random dsDNA library, 0.1% formaldehyde crosslink after washing; high values mean tight binding
[1] = biological target: T1, FLI1 (Homo sapiens, UniProt Q01543 1-452); conditions: protein: recombinant; tags: N-terminal GST; dsDNA, one strand shown
T1 sequence: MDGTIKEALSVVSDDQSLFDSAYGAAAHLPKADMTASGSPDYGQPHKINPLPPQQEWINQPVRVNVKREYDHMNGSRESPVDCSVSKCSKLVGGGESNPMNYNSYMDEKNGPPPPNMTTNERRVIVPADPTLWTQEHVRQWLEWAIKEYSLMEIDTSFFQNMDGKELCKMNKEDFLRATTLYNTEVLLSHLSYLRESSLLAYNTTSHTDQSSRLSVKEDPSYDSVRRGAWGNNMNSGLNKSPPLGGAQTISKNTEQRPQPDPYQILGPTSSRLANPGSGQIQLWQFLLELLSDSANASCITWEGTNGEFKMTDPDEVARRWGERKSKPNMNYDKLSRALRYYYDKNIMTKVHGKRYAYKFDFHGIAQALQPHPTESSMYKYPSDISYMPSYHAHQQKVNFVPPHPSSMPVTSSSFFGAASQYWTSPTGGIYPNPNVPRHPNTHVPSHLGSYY
Procedure, shortened: (§1)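 Human transcription factors fused to GST were expressed in yeast, captured on glutathione beads, given DNA barcodes and pooled with a GST-only negative control. Pools were incubated with 200 nmole of a 16-mer random double-stranded DNA library in Tris/NaCl/DTT/glycerol buffer at room temperature for 30 min. They were then washed, crosslinked with 0.1% formaldehyde, proximity-ligated (BsaI/T4 ligase, 1 h, 37 °C), PCR-amplified and sequenced on an Illumina NextSeq500. Binding signal is each 6-mer's read frequency for a factor divided by its frequency for the GST control.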

[2] = biological target: T2, ELK1 (Homo sapiens, UniProt P19419 1-428); conditions: protein: recombinant; tags: N-terminal GST; dsDNA, one strand shown
T2 sequence: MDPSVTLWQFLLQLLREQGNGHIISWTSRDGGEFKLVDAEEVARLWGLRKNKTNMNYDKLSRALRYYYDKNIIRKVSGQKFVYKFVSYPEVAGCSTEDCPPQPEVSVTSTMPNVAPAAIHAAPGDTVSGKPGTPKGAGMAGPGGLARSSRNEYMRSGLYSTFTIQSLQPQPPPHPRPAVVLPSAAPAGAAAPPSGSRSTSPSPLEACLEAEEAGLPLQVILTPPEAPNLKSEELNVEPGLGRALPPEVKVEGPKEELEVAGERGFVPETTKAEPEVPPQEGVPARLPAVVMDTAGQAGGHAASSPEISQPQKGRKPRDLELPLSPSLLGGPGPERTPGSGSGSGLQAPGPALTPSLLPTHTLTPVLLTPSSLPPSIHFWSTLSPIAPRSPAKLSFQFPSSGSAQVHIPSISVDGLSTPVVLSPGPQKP
Procedure, shortened: as §1

[3] = biological target: T3, GABPA (Homo sapiens, UniProt Q06546 1-454); conditions: protein: recombinant; tags: N-terminal GST; dsDNA, one strand shown
T3 sequence: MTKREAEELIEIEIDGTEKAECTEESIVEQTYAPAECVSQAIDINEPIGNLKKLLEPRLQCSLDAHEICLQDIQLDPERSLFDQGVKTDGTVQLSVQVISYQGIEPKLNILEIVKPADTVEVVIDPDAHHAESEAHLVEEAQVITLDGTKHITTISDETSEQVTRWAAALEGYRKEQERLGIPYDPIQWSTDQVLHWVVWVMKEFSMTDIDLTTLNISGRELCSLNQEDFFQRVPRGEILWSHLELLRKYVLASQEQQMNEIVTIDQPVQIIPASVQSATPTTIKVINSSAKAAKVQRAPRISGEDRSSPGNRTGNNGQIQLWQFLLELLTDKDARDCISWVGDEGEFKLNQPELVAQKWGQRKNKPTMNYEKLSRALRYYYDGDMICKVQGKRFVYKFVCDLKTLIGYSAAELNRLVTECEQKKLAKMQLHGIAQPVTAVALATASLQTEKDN
Procedure, shortened: as §1

[4] = biological target: T4, ERG (Homo sapiens, UniProt P11308 1-479); conditions: protein: recombinant; tags: N-terminal GST; dsDNA, one strand shown
T4 sequence: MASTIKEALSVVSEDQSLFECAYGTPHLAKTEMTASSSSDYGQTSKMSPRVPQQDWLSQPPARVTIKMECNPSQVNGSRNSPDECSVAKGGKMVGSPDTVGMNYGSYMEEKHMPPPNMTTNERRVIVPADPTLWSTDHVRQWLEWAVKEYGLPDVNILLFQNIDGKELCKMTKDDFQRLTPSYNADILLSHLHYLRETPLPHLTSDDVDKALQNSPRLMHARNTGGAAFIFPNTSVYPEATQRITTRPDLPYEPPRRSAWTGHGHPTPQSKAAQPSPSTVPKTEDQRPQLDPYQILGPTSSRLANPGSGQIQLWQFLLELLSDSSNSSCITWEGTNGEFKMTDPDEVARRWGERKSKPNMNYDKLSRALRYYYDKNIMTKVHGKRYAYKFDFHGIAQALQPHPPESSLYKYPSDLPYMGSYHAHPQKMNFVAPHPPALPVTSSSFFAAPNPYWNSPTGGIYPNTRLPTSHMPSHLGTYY
Procedure, shortened: as §1

[5] = biological target: ELF1 (Homo sapiens, UniProt P32519 1-619); conditions: protein: recombinant; tags: N-terminal GST; dsDNA, one strand shown
ELF1, sequence (P32519 whole entry): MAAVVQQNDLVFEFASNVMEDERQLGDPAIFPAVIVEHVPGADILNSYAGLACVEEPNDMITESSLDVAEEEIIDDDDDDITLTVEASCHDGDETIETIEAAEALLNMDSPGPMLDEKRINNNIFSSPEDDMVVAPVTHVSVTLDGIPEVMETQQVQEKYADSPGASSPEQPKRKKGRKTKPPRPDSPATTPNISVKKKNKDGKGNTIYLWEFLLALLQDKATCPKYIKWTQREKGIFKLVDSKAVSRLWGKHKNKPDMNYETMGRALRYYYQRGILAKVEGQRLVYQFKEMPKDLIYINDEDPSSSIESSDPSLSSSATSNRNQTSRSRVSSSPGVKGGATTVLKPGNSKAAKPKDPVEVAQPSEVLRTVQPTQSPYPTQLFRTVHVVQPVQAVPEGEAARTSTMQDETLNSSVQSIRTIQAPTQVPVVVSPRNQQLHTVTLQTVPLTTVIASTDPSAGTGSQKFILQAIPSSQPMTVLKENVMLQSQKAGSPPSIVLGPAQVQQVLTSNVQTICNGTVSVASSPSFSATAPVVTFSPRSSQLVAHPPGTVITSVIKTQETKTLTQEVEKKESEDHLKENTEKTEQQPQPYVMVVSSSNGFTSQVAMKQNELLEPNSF
Procedure, shortened: as §1

[6] = biological target: T5, EHF (Homo sapiens, UniProt Q9NZC4 1-300); conditions: protein: recombinant; tags: N-terminal GST; dsDNA, one strand shown
T5 sequence: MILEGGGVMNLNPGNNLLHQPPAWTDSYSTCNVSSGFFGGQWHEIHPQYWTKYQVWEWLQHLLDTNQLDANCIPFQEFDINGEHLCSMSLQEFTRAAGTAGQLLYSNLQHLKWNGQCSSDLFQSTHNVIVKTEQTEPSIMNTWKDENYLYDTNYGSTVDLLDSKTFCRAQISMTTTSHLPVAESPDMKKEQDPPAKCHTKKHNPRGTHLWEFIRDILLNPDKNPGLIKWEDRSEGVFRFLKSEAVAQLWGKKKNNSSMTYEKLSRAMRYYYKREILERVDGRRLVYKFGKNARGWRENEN
Procedure, shortened: as §1

[7] = biological target: SPI1 (Homo sapiens, UniProt P17947 1-270); conditions: protein: recombinant; tags: N-terminal GST; dsDNA, one strand shown
Procedure, shortened: as §1

[8] = biological target: SPIB (Homo sapiens, UniProt Q01892 1-262); conditions: protein: recombinant; tags: N-terminal GST; dsDNA, one strand shown
SPIB, sequence (Q01892 whole entry): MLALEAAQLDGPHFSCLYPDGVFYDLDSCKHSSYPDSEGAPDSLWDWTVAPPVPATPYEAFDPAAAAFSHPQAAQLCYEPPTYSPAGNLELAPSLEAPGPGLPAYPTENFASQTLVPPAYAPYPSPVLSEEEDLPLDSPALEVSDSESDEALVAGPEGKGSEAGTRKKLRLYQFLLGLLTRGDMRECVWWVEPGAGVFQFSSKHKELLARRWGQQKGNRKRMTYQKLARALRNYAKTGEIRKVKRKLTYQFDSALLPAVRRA
Procedure, shortened: as §1

[9] = biological target: T6, ELK3 (Homo sapiens, UniProt P41970 1-407); conditions: protein: recombinant; tags: N-terminal GST; dsDNA, one strand shown
T6 sequence: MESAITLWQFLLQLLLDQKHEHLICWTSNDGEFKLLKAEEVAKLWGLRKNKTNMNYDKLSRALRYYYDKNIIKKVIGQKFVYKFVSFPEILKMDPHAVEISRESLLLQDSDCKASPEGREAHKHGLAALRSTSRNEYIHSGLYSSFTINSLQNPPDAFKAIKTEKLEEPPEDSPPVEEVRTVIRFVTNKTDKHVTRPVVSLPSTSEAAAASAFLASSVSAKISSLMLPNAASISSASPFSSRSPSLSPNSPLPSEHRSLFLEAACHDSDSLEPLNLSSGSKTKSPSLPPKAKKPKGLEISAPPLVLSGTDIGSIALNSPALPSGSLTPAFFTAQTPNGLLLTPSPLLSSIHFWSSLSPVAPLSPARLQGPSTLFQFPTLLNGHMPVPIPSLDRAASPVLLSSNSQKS
Procedure, shortened: as §1

[10] = biological target: T7, FEV (Homo sapiens, UniProt Q99581 1-238); conditions: protein: recombinant; tags: N-terminal GST; dsDNA, one strand shown
T7 sequence: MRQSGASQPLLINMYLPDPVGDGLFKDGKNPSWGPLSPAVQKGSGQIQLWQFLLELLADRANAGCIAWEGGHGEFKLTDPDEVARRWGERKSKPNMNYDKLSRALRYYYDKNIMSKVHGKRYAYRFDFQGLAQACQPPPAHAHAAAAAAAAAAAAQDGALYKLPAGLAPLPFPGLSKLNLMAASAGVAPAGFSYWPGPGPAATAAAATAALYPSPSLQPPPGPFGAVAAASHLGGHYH
Procedure, shortened: as §1

[11] = biological target: ETV5 (Homo sapiens, UniProt P41161 1-510); conditions: protein: recombinant; tags: N-terminal GST; dsDNA, one strand shown
ETV5, sequence (P41161 whole entry): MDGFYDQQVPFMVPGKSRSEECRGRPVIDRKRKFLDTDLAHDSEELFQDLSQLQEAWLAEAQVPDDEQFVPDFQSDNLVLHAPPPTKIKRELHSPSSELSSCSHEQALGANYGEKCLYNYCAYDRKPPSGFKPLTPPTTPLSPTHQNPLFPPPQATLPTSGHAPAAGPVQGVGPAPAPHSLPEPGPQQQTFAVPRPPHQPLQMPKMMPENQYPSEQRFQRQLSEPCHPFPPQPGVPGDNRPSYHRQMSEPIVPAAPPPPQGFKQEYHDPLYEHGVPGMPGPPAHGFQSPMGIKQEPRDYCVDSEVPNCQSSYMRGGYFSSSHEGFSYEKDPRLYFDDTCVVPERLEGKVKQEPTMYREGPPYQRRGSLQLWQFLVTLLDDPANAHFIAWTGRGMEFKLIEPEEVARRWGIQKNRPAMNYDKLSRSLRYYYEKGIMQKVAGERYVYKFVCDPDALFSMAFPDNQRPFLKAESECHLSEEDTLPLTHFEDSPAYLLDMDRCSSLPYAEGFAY
Procedure, shortened: as §1

[12] = biological target: HSF1 (Homo sapiens, UniProt Q00613 1-529); conditions: protein: recombinant; tags: N-terminal GST; chain copies: 3; dsDNA, one strand shown
HSF1, sequence (Q00613 whole entry): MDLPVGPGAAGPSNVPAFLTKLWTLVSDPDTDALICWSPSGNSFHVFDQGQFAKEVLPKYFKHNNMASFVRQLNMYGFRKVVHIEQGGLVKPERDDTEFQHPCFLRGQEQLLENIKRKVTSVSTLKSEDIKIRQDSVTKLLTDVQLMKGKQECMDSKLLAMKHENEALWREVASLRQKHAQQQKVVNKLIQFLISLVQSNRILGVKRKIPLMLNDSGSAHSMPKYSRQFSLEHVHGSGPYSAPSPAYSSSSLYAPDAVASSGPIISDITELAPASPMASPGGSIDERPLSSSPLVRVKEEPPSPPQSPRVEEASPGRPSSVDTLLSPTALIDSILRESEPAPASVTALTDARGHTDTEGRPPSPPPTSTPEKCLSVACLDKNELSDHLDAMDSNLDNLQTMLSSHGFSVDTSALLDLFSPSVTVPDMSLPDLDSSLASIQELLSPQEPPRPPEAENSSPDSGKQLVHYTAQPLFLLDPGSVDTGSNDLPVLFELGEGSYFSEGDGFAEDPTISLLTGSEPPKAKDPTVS
Procedure, shortened: as §1

[13] = biological target: T8, SPIC (Homo sapiens, UniProt Q8N5J4 1-248); conditions: protein: recombinant; tags: N-terminal GST; dsDNA, one strand shown
T8 sequence: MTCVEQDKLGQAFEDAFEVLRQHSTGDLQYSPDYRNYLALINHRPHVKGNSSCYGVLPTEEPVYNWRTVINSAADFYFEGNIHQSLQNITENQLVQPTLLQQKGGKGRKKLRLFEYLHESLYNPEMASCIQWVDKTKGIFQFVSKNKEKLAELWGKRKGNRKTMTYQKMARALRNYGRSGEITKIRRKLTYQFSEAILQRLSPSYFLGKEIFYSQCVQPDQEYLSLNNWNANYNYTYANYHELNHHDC
Procedure, shortened: as §1

[14] = biological target: ELF4 (Homo sapiens, UniProt Q99607 1-663); conditions: protein: recombinant; tags: N-terminal GST; dsDNA, one strand shown
ELF4, sequence (Q99607 whole entry): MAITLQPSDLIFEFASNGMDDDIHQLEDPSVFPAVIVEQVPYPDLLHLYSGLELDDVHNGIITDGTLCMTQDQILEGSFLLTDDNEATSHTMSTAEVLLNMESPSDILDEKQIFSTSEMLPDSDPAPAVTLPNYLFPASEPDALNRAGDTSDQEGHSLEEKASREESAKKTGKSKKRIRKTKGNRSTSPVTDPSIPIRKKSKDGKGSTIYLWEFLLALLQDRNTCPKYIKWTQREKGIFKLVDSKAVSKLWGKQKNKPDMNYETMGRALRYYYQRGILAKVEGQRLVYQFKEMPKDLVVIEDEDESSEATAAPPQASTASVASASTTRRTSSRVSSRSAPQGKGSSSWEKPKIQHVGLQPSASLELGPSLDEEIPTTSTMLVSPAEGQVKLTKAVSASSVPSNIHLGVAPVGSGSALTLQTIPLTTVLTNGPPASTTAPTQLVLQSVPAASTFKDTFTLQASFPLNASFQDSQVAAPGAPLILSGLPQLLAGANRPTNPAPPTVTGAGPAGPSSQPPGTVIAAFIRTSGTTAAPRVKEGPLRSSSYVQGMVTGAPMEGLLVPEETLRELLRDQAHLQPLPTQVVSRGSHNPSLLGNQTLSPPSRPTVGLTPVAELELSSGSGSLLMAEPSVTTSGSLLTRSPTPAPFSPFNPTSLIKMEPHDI
Procedure, shortened: as §1

[15] = biological target: T9, ELK4 (Homo sapiens, UniProt P28324-2 1-405); conditions: protein: recombinant; tags: N-terminal GST; dsDNA, one strand shown
T9 sequence: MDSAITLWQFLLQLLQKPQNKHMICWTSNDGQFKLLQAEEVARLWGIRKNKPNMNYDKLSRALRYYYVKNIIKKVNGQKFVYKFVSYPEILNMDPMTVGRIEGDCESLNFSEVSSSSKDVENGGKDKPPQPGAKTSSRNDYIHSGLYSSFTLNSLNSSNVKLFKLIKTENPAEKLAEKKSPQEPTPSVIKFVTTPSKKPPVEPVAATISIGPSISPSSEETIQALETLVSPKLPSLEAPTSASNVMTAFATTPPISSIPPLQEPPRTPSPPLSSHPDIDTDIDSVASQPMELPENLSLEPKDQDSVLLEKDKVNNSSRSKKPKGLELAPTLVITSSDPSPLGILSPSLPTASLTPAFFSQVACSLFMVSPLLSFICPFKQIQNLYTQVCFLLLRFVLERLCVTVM
Procedure, shortened: as §1

[16] = biological target: T10, ETV2 (Homo sapiens, UniProt O00321 1-342); conditions: protein: recombinant; tags: N-terminal GST; dsDNA, one strand shown
T10 sequence: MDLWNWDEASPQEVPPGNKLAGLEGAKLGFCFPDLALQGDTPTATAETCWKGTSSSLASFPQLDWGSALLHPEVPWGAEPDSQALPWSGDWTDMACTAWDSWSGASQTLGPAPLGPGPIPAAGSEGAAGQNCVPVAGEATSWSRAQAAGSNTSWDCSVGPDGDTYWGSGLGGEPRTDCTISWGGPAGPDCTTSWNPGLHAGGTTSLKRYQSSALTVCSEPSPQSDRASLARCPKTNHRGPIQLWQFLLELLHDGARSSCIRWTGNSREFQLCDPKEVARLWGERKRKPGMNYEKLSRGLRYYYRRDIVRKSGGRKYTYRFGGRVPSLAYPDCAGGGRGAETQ
Procedure, shortened: as §1

[17] = biological target: T11, ELF3 (Homo sapiens, UniProt P78545 1-371); conditions: protein: recombinant; tags: N-terminal GST; dsDNA, one strand shown
T11 sequence: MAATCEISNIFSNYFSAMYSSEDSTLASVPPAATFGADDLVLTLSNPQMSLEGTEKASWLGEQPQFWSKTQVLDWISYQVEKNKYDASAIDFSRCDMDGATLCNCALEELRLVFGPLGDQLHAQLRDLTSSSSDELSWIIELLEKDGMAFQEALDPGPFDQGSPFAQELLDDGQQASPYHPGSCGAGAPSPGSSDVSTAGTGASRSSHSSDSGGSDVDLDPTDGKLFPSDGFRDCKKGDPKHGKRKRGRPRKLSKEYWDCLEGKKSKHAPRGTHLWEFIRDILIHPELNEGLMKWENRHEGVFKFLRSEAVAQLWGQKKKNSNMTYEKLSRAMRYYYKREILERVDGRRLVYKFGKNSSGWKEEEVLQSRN
Procedure, shortened: as §1

[18] = biological target: CRX (Homo sapiens, UniProt O43186 1-299); conditions: protein: recombinant; tags: N-terminal GST; dsDNA, one strand shown
CRX, sequence (O43186 whole entry): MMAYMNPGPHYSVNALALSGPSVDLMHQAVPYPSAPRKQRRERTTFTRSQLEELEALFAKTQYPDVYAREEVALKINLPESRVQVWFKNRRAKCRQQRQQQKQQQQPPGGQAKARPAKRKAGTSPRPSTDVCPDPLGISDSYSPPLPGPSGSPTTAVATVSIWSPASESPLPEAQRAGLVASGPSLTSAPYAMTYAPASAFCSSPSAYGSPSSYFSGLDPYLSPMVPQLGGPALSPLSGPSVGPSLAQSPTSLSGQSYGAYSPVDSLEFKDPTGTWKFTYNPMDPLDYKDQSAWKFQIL
Procedure, shortened: as §1

[19] = biological target: ETV1 (Homo sapiens, UniProt P50549 1-477); conditions: protein: recombinant; tags: N-terminal GST; dsDNA, one strand shown
ETV1, sequence (P50549 whole entry): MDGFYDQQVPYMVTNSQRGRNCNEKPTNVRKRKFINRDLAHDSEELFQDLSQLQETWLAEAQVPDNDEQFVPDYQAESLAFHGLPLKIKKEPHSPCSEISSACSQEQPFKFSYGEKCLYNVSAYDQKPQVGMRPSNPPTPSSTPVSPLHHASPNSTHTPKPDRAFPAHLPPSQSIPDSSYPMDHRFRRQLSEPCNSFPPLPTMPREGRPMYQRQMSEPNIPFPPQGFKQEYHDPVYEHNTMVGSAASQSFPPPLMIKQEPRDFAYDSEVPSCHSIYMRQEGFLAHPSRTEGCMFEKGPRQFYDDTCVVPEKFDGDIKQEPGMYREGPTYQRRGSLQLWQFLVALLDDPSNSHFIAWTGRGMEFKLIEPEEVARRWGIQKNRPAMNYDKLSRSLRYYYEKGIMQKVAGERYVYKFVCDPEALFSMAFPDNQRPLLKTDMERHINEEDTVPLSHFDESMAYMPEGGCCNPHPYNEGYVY
Procedure, shortened: as §1

CGAATA
binding signal [1]: 1.09 fold enrichment (6-mer frequency, TF over GST control) | binding signal [2]: 1.23 fold enrichment (6-mer frequency, TF over GST control) | binding signal [3]: 1.17 fold enrichment (6-mer frequency, TF over GST control) | binding signal [4]: 1.07 fold enrichment (6-mer frequency, TF over GST control) | binding signal [5]: 1.28 fold enrichment (6-mer frequency, TF over GST control) | binding signal [6]: 1.2 fold enrichment (6-mer frequency, TF over GST control) | binding signal [7]: 1.13 fold enrichment (6-mer frequency, TF over GST control) | binding signal [8]: 1.11 fold enrichment (6-mer frequency, TF over GST control) | binding signal [9]: 1.21 fold enrichment (6-mer frequency, TF over GST control) | binding signal [10]: 1.16 fold enrichment (6-mer frequency, TF over GST control) | binding signal [11]: 1.07 fold enrichment (6-mer frequency, TF over GST control) | binding signal [12]: 1.87 fold enrichment (6-mer frequency, TF over GST control) | binding signal [13]: 1.26 fold enrichment (6-mer frequency, TF over GST control) | binding signal [14]: 1.11 fold enrichment (6-mer frequency, TF over GST control) | binding signal [15]: 1.25 fold enrichment (6-mer frequency, TF over GST control) | binding signal [16]: 1.29 fold enrichment (6-mer frequency, TF over GST control) | binding signal [17]: 1.07 fold enrichment (6-mer frequency, TF over GST control) | binding signal [18]: 1.31 fold enrichment (6-mer frequency, TF over GST control) | binding signal [19]: 1.19 fold enrichment (6-mer frequency, TF over GST control)
